This is an account of results in PubChem BioAssay AID624331 (National Center for Advancing Translational Sciences (NCATS), 2012).

Results filed as inconclusive are left out. Activity calls are given as the source filed them. Calls come from the whole dose curve; as a rule, active = well fitted activation curve with a large enough effect; inconclusive = small, poorly fitted or top-dose-only effect; inactive = no such curve, though single readings can be large or run the other way.

The nature of this test: qHTS assay for re-activators of p53 using a Luc reporter: Hit Validation with no p53 Expressed. The following applies: p53-null cells, luciferase reporter counter-screen; series mostly up to 46.1 µM. The source says:
The p53 tumor suppressor plays a key role in suppression of tumorigenesis and in human carcinogenesis. It is frequently found inactivated in human cancers, mainly by point mutation. These point mutations are found in a wide variety of human cancers and a majority of them affect the DNA binding domain of the protein. The point mutations either alter native p53 conformation or abolish DNA contact. Additionally, cancer cells with p53 mutations are more resistant to chemo-radiation therapies.
This counter screen was run against the hits identified from the primary screen. It uses a cell line that was not transfected with p53. Compounds that show activity in this counter screen show unspecific activation of the assay system and are excluded from further consideration.
NIH Chemical Genomics Center [NCGC]
NIH Molecular Libraries Probe Production Centers Network [MLPCN]
Assay Provider (PI): Yi Sung, University of Michigan at Ann Arbor
5ul of 1000 cells per well are dispensed in all wells except column 4, into white solid-bottom TC-treated Kalypsys plates. The cells are kept in Opti-MEM and supplemented with 10% FBS and dispensed using a Multidrop (Thermo). Then using the Kalypsys pin-tool, 23nl of compounds are pinned. The compounds are starting concentration at 10mM, with 1:5 dilution, 4 points, and the control compound nocodazole is pinned in column 1 at 25mM, 1:3 dilution, in duplicate, 25mM nocodazole is pinned in column 2. Please note, all concentrations are working concentrations. 5ul of 1pM purified luciferase enzyme is dispensed using the Kalypsys dispenser in column 4. Plates are incubated for 24 hrs at 37 deg C, 5% CO2, and 95% humidity. Then 4ul of the detection reagent Amplite (ABD Bioquest) is added using the Kalypsys dispenser. Plates are incubated for 10 min at ambient room temperature and are then read on the ViewLux (Perkin Elmer) using a clear filter for a luminescent read-out.
Take `COc1ccc(NC(=O)C2C3CCC(O3)C2C(=O)O)c(OC)c1` (configuration not stated): the result was inactive. For the molecule `COC(=O)C1=C(c2ccc(F)cc2OCc2ccccc2)C[C@@H]2CC[C@H]1N2C(=O)NCCOc1ccc(OC)cc1`, the molecule was called inactive. The result for `CN(C)P(=O)(C(Cl)=C(N1CCCCC1)N1CCCCC1)N(C)C` reads “inactive”.

With `N=C1c2ccccc2CN1CC(=O)c1ccccc1`, the outcome was inactive.

For the molecule `COc1ccc(CN2CCNCC2)cc1`, the call was inactive. Turning to `O=C(N/N=C/c1c(O)n(C2CC2)c(=S)[nH]c1=O)c1ccccc1`, the outcome was inactive. For the molecule `CC1CCCCC1NC1CCN(C)CC1` (configuration not stated), the molecule was called inactive. In the case of `C=C(C)C(Cc1c(OC)ccc(C(=O)/C=C/c2ccc(O)cc2)c1O)OO` (configuration not stated), the result was inactive.

`Nc1c(C(=O)NCc2ccco2)c2nc3ccccc3nc2n1Cc1ccc(F)cc1`: the molecule was called inactive. As to `Nc1ccccc1N=Cc1c(O)n(CCC2=CCCCC2)c(=O)[nH]c1=O`, the molecule was classed as inactive.

As for `N#Cc1cc2c(nc1SCC(=O)Nc1cc(Cl)ccc1Cl)C1CCN2CC1`, the call was inactive.

For the molecule `Cc1cc(N2C(=O)C3CCCN3C2c2sccc2C)no1` (configuration not stated), the molecule was classed as inactive. Take `O=C(c1cc2c(s1)CCCC2)N1CCC2(CC1)OCCO2`: the result was inactive.

As to `COC(=O)C1=C(c2cccc(C#N)c2)C[C@@H]2CC[C@H]1N2C(=O)NC1CC1`, the call was inactive. Consider `N#Cc1cc2c(nc1SCC(=O)Nc1ccc(Cl)cc1)C1CCN2CC1`, for which the outcome was inactive.

For the molecule `O=C(N/N=C/c1c(O)n(Cc2ccccc2)c(=O)[nH]c1=O)c1ccccc1`, the molecule was classed as inactive. For the molecule `CCCCCCOc1ccc(CN2CCN(C)CC2)cc1`, the result was inactive.
